The panel holds about 83,000 compounds, 20% with a hit somewhere; the sample as a whole holds those more often.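 The endpoint reported here, percent growth, reads 100 for growth as untreated, 0 for no net growth and -100 for all cells dead.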 Unmarked numbers belong to inactive results. Activity calls are given as the source filed them. How the source made its calls: active means growth percent below 10; inactive means the rest.

Among the test systems are SR leukemia; RPMI-8226 leukemia; OVCAR-8 ovarian; OVCAR-5 ovarian; OVCAR-4 ovarian; SK-OV-3 ovarian; IGROV1 ovarian; OVCAR-3 ovarian; HS 578T breast; NCI/ADR-RES ovarian; T-47D breast; BT-549 breast; MDA-MB-435 melanoma; SW-620 colon; MCF7 breast; HCT-116 colon; HCC-2998 colon; KM12 colon.
What all share (test): NCI-60 one-dose screen, 48 h (100 = growth as untreated, 0 = no growth, -100 = all killed)
Details in all cases: 10 µM unless noted

On to `N#Cc1c(-c2cccc(Cl)c2)cc(-c2cccnc2)[nH]c1=O`, for which the growth is 21.9% in the test on SR leukemia; 88.8% in the test with RPMI-8226 leukemia; 98.1% in the test on OVCAR-8 ovarian; 98.4% with OVCAR-5 ovarian; 102% with OVCAR-4 ovarian; 90.7% in the test on SK-OV-3 ovarian. Moreover, the growth in the test on IGROV1 ovarian is 72.4%; in the test on OVCAR-3 ovarian, 47.2%; in the test with HS 578T breast, 62.7%; with NCI/ADR-RES ovarian, 80.3%; with T-47D breast, 87.3%; with BT-549 breast it was 72.5%. In addition, the growth in the test with MDA-MB-435 melanoma is 2.97% (active); with SW-620 colon it was 71.1%; in the test on MCF7 breast, 48.2%; with HCT-116 colon it was 72.4%; in the test on HCC-2998 colon, 98.6%; with KM12 colon, 65.6%.
Consider `Cc1c2ccccc2nc2cc3c(cc12)[C@H]1CC[C@]2(C)C(=O)CC[C@H]2[C@@H]1CC3`, for which the growth in the test with SR leukemia is 92.9%; in the test on RPMI-8226 leukemia, 79.5%; with OVCAR-8 ovarian, 92.5%; with OVCAR-5 ovarian it was 97.6%; with OVCAR-4 ovarian, 95.8%; in the test with SK-OV-3 ovarian, 124%. In addition, the growth in the test on IGROV1 ovarian is 101%; with OVCAR-3 ovarian, 104%; with HS 578T breast, 86.3%; in the test on NCI/ADR-RES ovarian, 103%; with T-47D breast, 103%; with BT-549 breast, 96%. Moreover, the growth in the test on MDA-MB-435 melanoma is 95.6%; in the test on SW-620 colon, 99.8%; in the test on MCF7 breast it was 115%; in the test with HCT-116 colon it was 90.2%; in the test with HCC-2998 colon, 109%; with KM12 colon, 95.4%.
Turning to `COCC(=O)Oc1cc(-c2ccc(C)cc2C)c(OC(=O)COC)c(-c2ccc(C)cc2C)c1`, the growth in the test on SR leukemia was 20.6%; in the test on RPMI-8226 leukemia, 34.2%; in the test with OVCAR-8 ovarian, 59.5%; in the test with OVCAR-5 ovarian, 38.1%; in the test with OVCAR-4 ovarian, 50.5%; in the test with SK-OV-3 ovarian, 66.2%. Besides, the growth with IGROV1 ovarian is 50.1%; with OVCAR-3 ovarian, 51.9%; in the test with HS 578T breast, 55%; in the test with NCI/ADR-RES ovarian, 68.2%; with T-47D breast, 43.7%; with BT-549 breast, 56.6%. The growth with MDA-MB-435 melanoma is 59.6%; in the test with SW-620 colon, 43.2%; in the test on MCF7 breast, 41%; in the test on HCT-116 colon, 17.7%; in the test on HCC-2998 colon, 88%; in the test on KM12 colon, 44.8%.
On to `C=C1C(=O)O[C@H]2[C@H]1CC/C(COC(=O)NCc1ccc(Cn3c(=O)sn(-c4ccc(I)cc4)c3=O)cc1)=C\CC[C@@]1(C)O[C@@H]21`, for which the growth in the test on SR leukemia is 63%; in the test on RPMI-8226 leukemia, 7.56% (active); in the test with OVCAR-8 ovarian, 82.1%; in the test with OVCAR-5 ovarian, 96.5%; in the test on OVCAR-4 ovarian, 58.9%; in the test on SK-OV-3 ovarian, 100%. Moreover, the growth was 67.5% with IGROV1 ovarian; 23.7% in the test with OVCAR-3 ovarian; 85.7% with HS 578T breast; 106% in the test with NCI/ADR-RES ovarian; 45.2% in the test with T-47D breast; 74.5% with BT-549 breast. For the same compound, the growth in the test with MDA-MB-435 melanoma was 80.9%; in the test on SW-620 colon, 3.86% (active); with MCF7 breast it was 38.6%; in the test with HCT-116 colon, 28.3%; in the test on HCC-2998 colon, 105%; with KM12 colon, 98.4%.
With `Nc1nc2ccccc2c2c(=O)c3cc(Cl)ccc3sc12`, the growth was 94.8% in the test with SR leukemia; 102% in the test with RPMI-8226 leukemia; 99.2% with OVCAR-8 ovarian; 97.9% in the test with OVCAR-5 ovarian; 87.9% in the test with OVCAR-4 ovarian; 79.8% with SK-OV-3 ovarian. In addition, the growth in the test on IGROV1 ovarian was 90.2%; with OVCAR-3 ovarian it was -22.8% (active); in the test on HS 578T breast, 100%; in the test with NCI/ADR-RES ovarian, 108%; in the test on T-47D breast, 45.3%; with BT-549 breast, 105%. Moreover, the growth with MDA-MB-435 melanoma was 101%; with SW-620 colon, 117%; in the test on MCF7 breast, 27.2%; in the test with HCT-116 colon, 88.7%; in the test with HCC-2998 colon, 97.5%; in the test on KM12 colon, 12.9%.
As for `O=c1cc(CNc2cc(F)cc(F)c2)c2ccc(I)cc2[nH]1`, the growth in the test with SR leukemia is -0.446% (active); in the test on RPMI-8226 leukemia, 15.8%; in the test with OVCAR-8 ovarian, 53.5%; in the test with OVCAR-5 ovarian it was 64.3%; in the test on OVCAR-4 ovarian it was 60.2%; in the test with SK-OV-3 ovarian it was 39%. Besides, the growth in the test on IGROV1 ovarian is 45.9%; with OVCAR-3 ovarian it was 11.2%; in the test with HS 578T breast it was 19.9%; in the test on NCI/ADR-RES ovarian, 26.3%; in the test with T-47D breast, 35.8%; with BT-549 breast, 54.8%. The growth in the test on MDA-MB-435 melanoma was -28.1% (active); in the test with SW-620 colon, 19.1%; in the test with MCF7 breast it was 21.9%; in the test with HCT-116 colon, 26.4%; in the test on HCC-2998 colon it was 64.6%; in the test with KM12 colon it was 24.1%.
For `O=C1/C(=C/c2cccc(Br)c2)COc2ccc(O)cc21`, the growth in the test on SR leukemia is 4.39% (active); in the test with RPMI-8226 leukemia, -27.3% (active); in the test with OVCAR-8 ovarian, 54.1%; in the test with OVCAR-5 ovarian, 89.8%; in the test on OVCAR-4 ovarian it was 83.4%; in the test with SK-OV-3 ovarian it was 115%. Besides, the growth with IGROV1 ovarian is 78%; with OVCAR-3 ovarian, 49.1%; in the test on HS 578T breast, 60.3%; in the test on NCI/ADR-RES ovarian, 47.6%; with T-47D breast, 19.6%; with BT-549 breast, 47.7%. For the same compound, the growth was 25.1% in the test with MDA-MB-435 melanoma; -21.2% (active) in the test on SW-620 colon; 6.98% (active) in the test with MCF7 breast; 6.67% (active) in the test on HCT-116 colon; 86.2% in the test with HCC-2998 colon; 28% in the test with KM12 colon.
Take `O=C1C=C(SCCO)C(=O)c2ccccc21`: the growth with SR leukemia is -16.1% (active); in the test with RPMI-8226 leukemia, 12.9%; in the test on OVCAR-8 ovarian, 28.9%; with OVCAR-5 ovarian, 87.7%; in the test on OVCAR-4 ovarian, 39.1%; in the test on SK-OV-3 ovarian it was 105%. In addition, the growth was 68.6% in the test with IGROV1 ovarian; -3.21% (active) in the test on OVCAR-3 ovarian; 2.8% (active) in the test on HS 578T breast; 4.12% (active) in the test on NCI/ADR-RES ovarian; -1.68% (active) in the test on T-47D breast; -26.5% (active) in the test on BT-549 breast. In addition, the growth is -88.3% (active) in the test on MDA-MB-435 melanoma; -52.6% (active) with SW-620 colon; -55.1% (active) in the test with MCF7 breast; -48.5% (active) in the test on HCT-116 colon; 78.3% in the test on HCC-2998 colon; 83.4% with KM12 colon.
